Source: paper PMC7862700, “An all-to-all approach to the identification of sequence-specific readers for epigenetic DNA modifications on cytosine”

Assays:
Test in all cases: DAPPL (digital affinity profiling via proximity ligation, sequencing); 10 mM Tris-HCl pH 7.5, 50 mM NaCl, 1 mM DTT, 4% glycerol, room temperature, 30 min; GST-TFs on glutathione beads, 16-mer random dsDNA library, 0.1% formaldehyde crosslink after washing; high values mean tight binding
Settings in all cases: protein: recombinant; tags: N-terminal GST; dsDNA, one strand shown
[1] = target: T1, FLI1 (Homo sapiens, UniProt Q01543 1-452)
T1 sequence: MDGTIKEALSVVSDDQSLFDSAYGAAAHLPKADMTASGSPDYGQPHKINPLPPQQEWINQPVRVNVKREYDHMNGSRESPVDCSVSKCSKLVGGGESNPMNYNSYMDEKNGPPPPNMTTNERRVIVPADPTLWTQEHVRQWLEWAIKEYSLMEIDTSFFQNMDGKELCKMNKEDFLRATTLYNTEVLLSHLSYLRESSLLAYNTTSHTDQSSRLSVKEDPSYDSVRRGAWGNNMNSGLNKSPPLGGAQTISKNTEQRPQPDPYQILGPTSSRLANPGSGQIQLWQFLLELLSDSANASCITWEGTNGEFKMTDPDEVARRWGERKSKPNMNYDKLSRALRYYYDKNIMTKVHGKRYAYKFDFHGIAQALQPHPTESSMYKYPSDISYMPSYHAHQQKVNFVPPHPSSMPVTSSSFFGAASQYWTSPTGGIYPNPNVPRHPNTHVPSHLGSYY
In short: (§1)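 Human transcription factors were made in yeast as GST fusions, captured on glutathione beads and barcoded with DNA. With a tag-only sample included, the pool was incubated with 200 nmole of a random double-stranded 16-mer DNA library in Tris/NaCl/DTT/glycerol buffer at room temperature for 30 min, then crosslinked with 0.1% formaldehyde after washing, ligated by proximity, amplified and sequenced. For binding signal, each hexamer's read frequency for a factor is divided by its frequency for the tag-only sample.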

[2] = target: T2, ELK1 (Homo sapiens, UniProt P19419 1-428)
T2 sequence: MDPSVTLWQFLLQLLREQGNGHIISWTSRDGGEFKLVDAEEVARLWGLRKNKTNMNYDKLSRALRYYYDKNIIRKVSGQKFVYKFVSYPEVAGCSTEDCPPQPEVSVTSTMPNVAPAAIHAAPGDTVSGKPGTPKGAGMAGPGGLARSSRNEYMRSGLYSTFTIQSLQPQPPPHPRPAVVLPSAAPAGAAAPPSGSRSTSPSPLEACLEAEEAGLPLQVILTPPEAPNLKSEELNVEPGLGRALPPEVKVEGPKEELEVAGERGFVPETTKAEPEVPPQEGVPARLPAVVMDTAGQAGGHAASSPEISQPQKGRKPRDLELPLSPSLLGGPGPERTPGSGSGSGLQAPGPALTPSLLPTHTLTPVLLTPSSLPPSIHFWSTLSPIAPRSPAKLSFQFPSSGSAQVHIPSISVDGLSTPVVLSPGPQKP
In short: as §1

[3] = target: T3, GABPA (Homo sapiens, UniProt Q06546 1-454)
T3 sequence: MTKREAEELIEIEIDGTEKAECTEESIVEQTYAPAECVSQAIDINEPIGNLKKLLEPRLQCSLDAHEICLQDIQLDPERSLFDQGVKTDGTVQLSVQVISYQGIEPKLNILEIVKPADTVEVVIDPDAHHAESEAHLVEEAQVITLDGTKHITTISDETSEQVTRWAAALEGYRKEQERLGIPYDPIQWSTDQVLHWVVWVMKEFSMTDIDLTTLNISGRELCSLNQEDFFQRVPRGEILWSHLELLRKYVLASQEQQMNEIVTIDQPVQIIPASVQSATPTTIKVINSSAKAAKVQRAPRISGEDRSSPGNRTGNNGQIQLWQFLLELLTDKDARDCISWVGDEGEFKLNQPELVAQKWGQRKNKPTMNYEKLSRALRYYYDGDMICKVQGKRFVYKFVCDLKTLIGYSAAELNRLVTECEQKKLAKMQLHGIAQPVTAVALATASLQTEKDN
In short: as §1

[4] = target: T4, ERG (Homo sapiens, UniProt P11308 1-479)
T4 sequence: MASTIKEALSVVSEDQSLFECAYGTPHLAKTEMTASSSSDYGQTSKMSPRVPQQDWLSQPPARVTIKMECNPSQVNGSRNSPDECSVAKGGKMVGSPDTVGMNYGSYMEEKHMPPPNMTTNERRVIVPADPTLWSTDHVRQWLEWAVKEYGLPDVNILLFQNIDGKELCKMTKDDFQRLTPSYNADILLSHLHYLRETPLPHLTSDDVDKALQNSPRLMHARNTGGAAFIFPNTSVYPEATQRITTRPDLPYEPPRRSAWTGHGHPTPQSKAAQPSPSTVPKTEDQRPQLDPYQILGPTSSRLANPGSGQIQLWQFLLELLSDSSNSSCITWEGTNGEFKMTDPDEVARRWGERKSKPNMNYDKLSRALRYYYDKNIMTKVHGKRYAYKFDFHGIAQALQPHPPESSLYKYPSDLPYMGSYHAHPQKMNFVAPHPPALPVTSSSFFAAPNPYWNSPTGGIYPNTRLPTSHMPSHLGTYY
In short: as §1

[5] = target: ELF1 (Homo sapiens, UniProt P32519 1-619)
Chain of ELF1 (P32519 whole entry): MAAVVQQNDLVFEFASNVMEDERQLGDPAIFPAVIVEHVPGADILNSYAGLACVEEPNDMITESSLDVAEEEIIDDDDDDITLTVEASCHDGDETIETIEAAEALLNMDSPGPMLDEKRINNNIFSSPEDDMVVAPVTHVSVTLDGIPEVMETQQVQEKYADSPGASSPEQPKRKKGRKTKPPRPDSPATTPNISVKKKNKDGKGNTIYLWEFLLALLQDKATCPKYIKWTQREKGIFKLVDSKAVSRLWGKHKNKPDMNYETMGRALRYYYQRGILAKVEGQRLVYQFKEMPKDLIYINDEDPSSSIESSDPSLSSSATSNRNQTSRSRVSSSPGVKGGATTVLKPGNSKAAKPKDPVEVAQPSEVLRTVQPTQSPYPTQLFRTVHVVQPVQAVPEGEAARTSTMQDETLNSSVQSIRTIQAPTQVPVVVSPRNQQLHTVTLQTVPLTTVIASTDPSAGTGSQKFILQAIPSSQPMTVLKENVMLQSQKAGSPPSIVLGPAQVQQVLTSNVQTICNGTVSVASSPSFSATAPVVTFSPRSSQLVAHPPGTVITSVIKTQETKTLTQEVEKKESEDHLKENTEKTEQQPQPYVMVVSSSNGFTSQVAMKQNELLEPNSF
In short: as §1

[6] = target: T5, EHF (Homo sapiens, UniProt Q9NZC4 1-300)
T5 sequence: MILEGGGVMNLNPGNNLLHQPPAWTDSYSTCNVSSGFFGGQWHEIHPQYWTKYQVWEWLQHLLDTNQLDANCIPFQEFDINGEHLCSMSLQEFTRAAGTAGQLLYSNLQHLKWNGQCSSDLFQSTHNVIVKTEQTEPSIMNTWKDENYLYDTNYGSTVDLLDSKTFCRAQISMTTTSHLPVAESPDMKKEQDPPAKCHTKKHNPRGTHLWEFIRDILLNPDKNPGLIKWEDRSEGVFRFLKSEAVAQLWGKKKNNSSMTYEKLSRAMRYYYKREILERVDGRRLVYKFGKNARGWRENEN
In short: as §1

[7] = target: SPI1 (Homo sapiens, UniProt P17947 1-270)
In short: as §1

[8] = target: SPIB (Homo sapiens, UniProt Q01892 1-262)
Chain of SPIB (Q01892 whole entry): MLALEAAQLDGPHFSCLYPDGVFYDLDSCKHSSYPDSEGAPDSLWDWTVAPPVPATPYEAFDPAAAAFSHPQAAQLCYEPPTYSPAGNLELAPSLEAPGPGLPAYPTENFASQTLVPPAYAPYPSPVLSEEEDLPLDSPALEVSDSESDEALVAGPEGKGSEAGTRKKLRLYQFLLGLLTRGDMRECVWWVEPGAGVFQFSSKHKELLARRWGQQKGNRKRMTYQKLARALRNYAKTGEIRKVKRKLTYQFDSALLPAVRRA
In short: as §1

[9] = target: T6, ELK3 (Homo sapiens, UniProt P41970 1-407)
T6 sequence: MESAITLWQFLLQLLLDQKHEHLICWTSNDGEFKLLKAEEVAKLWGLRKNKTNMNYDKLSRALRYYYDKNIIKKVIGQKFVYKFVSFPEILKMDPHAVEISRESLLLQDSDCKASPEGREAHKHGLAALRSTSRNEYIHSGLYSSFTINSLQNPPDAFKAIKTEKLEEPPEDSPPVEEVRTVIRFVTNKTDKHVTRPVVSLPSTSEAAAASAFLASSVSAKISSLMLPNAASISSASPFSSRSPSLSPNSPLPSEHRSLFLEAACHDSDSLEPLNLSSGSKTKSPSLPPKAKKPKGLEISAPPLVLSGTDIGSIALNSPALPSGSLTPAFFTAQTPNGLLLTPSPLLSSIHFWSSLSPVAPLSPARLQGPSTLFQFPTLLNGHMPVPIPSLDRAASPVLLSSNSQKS
In short: as §1

Sequence	binding signal [1]	binding signal [2]	binding signal [3]	binding signal [4]	binding signal [5]	binding signal [6]	binding signal [7]	binding signal [8]	binding signal [9]
GTACTT	1.92 fold enrichment (6-mer frequency, TF over GST control)	2.32 fold enrichment (6-mer frequency, TF over GST control)	1.81 fold enrichment (6-mer frequency, TF over GST control)	1.88 fold enrichment (6-mer frequency, TF over GST control)	1.9 fold enrichment (6-mer frequency, TF over GST control)	1.96 fold enrichment (6-mer frequency, TF over GST control)	1.94 fold enrichment (6-mer frequency, TF over GST control)	1.78 fold enrichment (6-mer frequency, TF over GST control)	2.51 fold enrichment (6-mer frequency, TF over GST control)
TTACCC	1.3 fold enrichment (6-mer frequency, TF over GST control)	1.44 fold enrichment (6-mer frequency, TF over GST control)	1.3 fold enrichment (6-mer frequency, TF over GST control)	1.34 fold enrichment (6-mer frequency, TF over GST control)	1.38 fold enrichment (6-mer frequency, TF over GST control)	1.43 fold enrichment (6-mer frequency, TF over GST control)	1.35 fold enrichment (6-mer frequency, TF over GST control)	1.45 fold enrichment (6-mer frequency, TF over GST control)	1.39 fold enrichment (6-mer frequency, TF over GST control)
TATATC	1.6 fold enrichment (6-mer frequency, TF over GST control)	1.62 fold enrichment (6-mer frequency, TF over GST control)	1.55 fold enrichment (6-mer frequency, TF over GST control)	1.48 fold enrichment (6-mer frequency, TF over GST control)	1.58 fold enrichment (6-mer frequency, TF over GST control)	1.59 fold enrichment (6-mer frequency, TF over GST control)	1.54 fold enrichment (6-mer frequency, TF over GST control)	1.67 fold enrichment (6-mer frequency, TF over GST control)	1.42 fold enrichment (6-mer frequency, TF over GST control)
TTAACT	1.18 fold enrichment (6-mer frequency, TF over GST control)	1.14 fold enrichment (6-mer frequency, TF over GST control)	1.15 fold enrichment (6-mer frequency, TF over GST control)	1.17 fold enrichment (6-mer frequency, TF over GST control)	1.27 fold enrichment (6-mer frequency, TF over GST control)	1.1 fold enrichment (6-mer frequency, TF over GST control)	1.23 fold enrichment (6-mer frequency, TF over GST control)	1.21 fold enrichment (6-mer frequency, TF over GST control)	1.19 fold enrichment (6-mer frequency, TF over GST control)
AAGATT	1.1 fold enrichment (6-mer frequency, TF over GST control)	1.17 fold enrichment (6-mer frequency, TF over GST control)	1.18 fold enrichment (6-mer frequency, TF over GST control)	1.17 fold enrichment (6-mer frequency, TF over GST control)	1.19 fold enrichment (6-mer frequency, TF over GST control)	1.16 fold enrichment (6-mer frequency, TF over GST control)	1.12 fold enrichment (6-mer frequency, TF over GST control)	1.16 fold enrichment (6-mer frequency, TF over GST control)	1.04 fold enrichment (6-mer frequency, TF over GST control)
TTGTAA	1.32 fold enrichment (6-mer frequency, TF over GST control)	1.3 fold enrichment (6-mer frequency, TF over GST control)	1.24 fold enrichment (6-mer frequency, TF over GST control)	1.27 fold enrichment (6-mer frequency, TF over GST control)	1.34 fold enrichment (6-mer frequency, TF over GST control)	1.34 fold enrichment (6-mer frequency, TF over GST control)	1.3 fold enrichment (6-mer frequency, TF over GST control)	1.22 fold enrichment (6-mer frequency, TF over GST control)	1.08 fold enrichment (6-mer frequency, TF over GST control)
CTTTGA	1.29 fold enrichment (6-mer frequency, TF over GST control)	1.22 fold enrichment (6-mer frequency, TF over GST control)	1.26 fold enrichment (6-mer frequency, TF over GST control)	1.26 fold enrichment (6-mer frequency, TF over GST control)	1.26 fold enrichment (6-mer frequency, TF over GST control)	1.16 fold enrichment (6-mer frequency, TF over GST control)	1.21 fold enrichment (6-mer frequency, TF over GST control)	1.24 fold enrichment (6-mer frequency, TF over GST control)	1.15 fold enrichment (6-mer frequency, TF over GST control)
